Measurements: PubChem BioAssay (NCI)
The panel holds about 79,000 compounds, 15% with a hit somewhere; the sample as a whole holds those more often. Values without a mark were called inactive. The source made the active and inactive calls. No stated cut-off is given here; in the data, active means growth inhibition above about 70%; inactive means the rest.

How the values were obtained:
[1] = NCI Yeast Anticancer Drug Screen. Data for the rad50 strain (AID 155);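 further: 0% = growth of vehicle-only cultures of the same strain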; conditions: S. cerevisiae rad50 strain growth inhibition, stronger effect = higher value
Summary of the method: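 Inhibition values express reduced yeast growth in compound-treated cultures relative to vehicle-treated controls.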

[2] = NCI Yeast Anticancer Drug Screen. Data for the mec2-1 strain (AID 157); conditions: S. cerevisiae mec2-1 strain, stronger effect = higher value
Summary of the method: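 Readout is yeast growth inhibition, normalised to vehicle-treated controls, in the mec2-1 strain exposed to compound.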

[3] = NCI Yeast Anticancer Drug Screen. Data for the sgs1 mgt1 strain (AID 161);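 further: 0% = growth of cultures given vehicle only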; conditions: S. cerevisiae sgs1 mgt1 strain, stronger effect = higher value
Summary of the method: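 Percent growth inhibition was derived by comparing compound-exposed mutant yeast with vehicle-exposed cultures. The strain carries alterations in DNA damage repair.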

[4] = NCI Yeast Anticancer Drug Screen. Data for the cln2 rad14 strain (AID 165);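 further: 0% = growth equal to vehicle treated cultures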; conditions: S. cerevisiae cln2 rad14 strain, stronger effect = higher value
Summary of the method: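 Relative to vehicle controls, growth inhibition of compound-treated cln2 rad14 yeast was recorded.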

[5] = NCI Yeast Anticancer Drug Screen. Data for the bub3 strain (AID 167); conditions: S. cerevisiae bub3 mutant strain, stronger effect = higher value
Summary of the method: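 Steps: expose the mutant yeast strain to compound; grow alongside vehicle-treated cultures; measure growth; express inhibition against the vehicle cultures.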

[6] = NCI Yeast Anticancer Drug Screen. Data for the mlh1 rad18 strain (AID 175); conditions: S. cerevisiae mlh1 rad18 strain growth inhibition, stronger effect = higher value
Summary of the method: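 Test agents were incubated with a yeast strain of defined genotype (DNA damage repair defect). Inhibition of growth was derived by comparison with vehicle-exposed cultures.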

[7] = at 5.0 µM (retest, dose inferred, filed as 0.5)
[8] = at 50.0 µM (retest, dose inferred, filed as 5.0)

Compound | growth inhibition [1, 7] | growth inhibition [1, 8] | growth inhibition ([1]; at 50.0 µM) | growth inhibition [2, 7] | growth inhibition [2, 8] | growth inhibition ([2]; at 50.0 µM) | growth inhibition [3, 7] | growth inhibition [3, 8] | growth inhibition ([3]; at 50.0 µM) | growth inhibition [4, 7] | growth inhibition [4, 8] | growth inhibition ([4]; at 50.0 µM) | growth inhibition [5, 7] | growth inhibition [5, 8] | growth inhibition ([5]; at 50.0 µM) | growth inhibition [6, 7] | growth inhibition [6, 8] | growth inhibition ([6]; at 50.0 µM)
O=C(c1ccccc1)N1CCCCC1 | -1% | 33% | 81.5% (active) | 0% | 5% | -1.55% | -2% | 3% | 23.9% | 2% | 3% | 48% | -2% | 3% | 15.5% | 0% | 6% | 47%
COC(=O)CSC(=S)Nc1ccc(Cl)cc1 | 3% | 92% (active) | 83.5% (active) | -6% | 96% (active) | 4.25% | -4% | 97% (active) | 44.3% | -5% | 60% | -74.6% | -7% | 85% (active) | 36.5% | 7% | 98% (active) | 51.4%
COc1ccc(C(CN2CCOCC2)C(C)=O)cc1OC (configuration not stated) | 7% | 81% (active) | 72.4% (active) | 12% | 93% (active) | 70.1% (active) | 13% | 85% (active) | 88.5% (active) | 7% | 40% | 23.6% | 10% | 92% (active) | 69.7% | 5% | 93% (active) | 87.2% (active)
COc1ccc(-c2ccccc2)cc1SCCC(=O)O | 3% | 15% | 79.7% (active) | -1% | 21% | 70.5% (active) | 4% | 32% | 48.3% | -7% | 17% | 77.7% (active) | 0% | 10% | 65.2% | -2% | 20% | 87% (active)
CSC(=S)NN=C(c1ccccn1)c1ccccn1 | 78% (active) | 96% (active) | 94% (active) | 24% | 31% | 97.8% (active) | 92% (active) | 99% (active) | 85.4% (active) | 4% | -19% | 91.7% (active) | -5% | 96% (active) | -8.05% | 78% (active) | 80% (active) | 36%
CCOC(=O)Cc1cc(=O)oc2c(CN3CCN(c4ccc(C)cc4)CC3)c(O)ccc12 | 3% | 55% | 60.8% | 3% | 77% (active) | 51.7% | -1% | 87% (active) | 38.2% | 8% | 74% (active) | 1.2% | 7% | 86% (active) | 26.8% | 3% | 81% (active) | 78.8% (active)
CCOC(=O)c1ccc(-n2c(C)nc3ccc(Br)cc3c2=O)cc1 | -4% | -6% | 53% | -1% | -7% | 61.6% | -4% | -7% | 40% | 0% | -6% | 64.5% | 1% | -1% | 77.6% (active) | -2% | -6% | 74.8% (active)
C#CC(CC)(CC)NC(=O)NC(C)(C)C | 0% | -18% | 2.1% | -26% | -25% | 0.85% | -11% | -1% | 35.5% | 2% | 23% | -1.85% | -19% | -17% | 28.4% | -21% | -59% | 2.3%
C=C(Br)CN(CC)CC | -151% | -185% | -16.6% | -48% | -54% | -15.7% | -64% | -67% | -5.55% | -51% | -63% | 11.7% | -69% | -72% | -0.5% | -130% | -170% | -3.5%
